Data as given in PubChem BioAssay AID1159580 (chemical genetic matrix, 2015).
Hit rate of the full screen: of about 5,500 compounds, about 2,000 (36%) were called active. Inconclusive results (about 18%) are left out. Rule as the data show it: active = normalized growth mostly below about 0.91 (no sharp cut-off); inconclusive = no clear call, values can overlap the other calls; inactive = mostly above about 0.92. This is one part of the list.

Experiment: chemical genetic growth profiling, strain panel (AID 1159580);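 also: tested at 20 µM; growth read once vehicle control cultures reached saturation at 30 °C; 1 = growth at the plate median or of vehicle wells; lower values mean less growth of the strain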
Conditions: S. cerevisiae deletion strains, growth OD

Measured: normalized growth

Cn1cc(C2=C(c3ccc(Cl)cc3Cl)C(=O)NC2=O)c2ccccc21
inactive: locus YAL040C, strain CLN3, stronger effect = lower value 1.02 | locus YCL061C, strain MRC1 (second series), stronger effect = lower value 1.01 | locus YDR363W, strain ESC2, stronger effect = lower value 1.01 | locus YER002W, strain NOP16, stronger effect = lower value 0.994 | locus YMR263W, strain SAP30, stronger effect = lower value 1.01 | locus YNL175C, strain NOP13, stronger effect = lower value 1 | locus YNL197C, strain WHI3, stronger effect = lower value 1 | locus YNL224C, strain SQS1, stronger effect = lower value 1.02 | locus YNL322C, strain KRE1, stronger effect = lower value 1 | locus YOR083W, strain WHI5 (second series), stronger effect = lower value 1.01 | locus YPL241C, strain CIN2, stronger effect = lower value 1.01
